We go through 16 compounds from PubChem BioAssay (EPA / NIEHS).

Active and inactive are the calls of the source. How the source made its calls: active means hit-call score of the fitted dose curve at least 0.9, where 1 is the maximum; inactive means score below 0.9.

Read-out in the assay: Bcl-2 (BAD) gene, BAD (gene 572)
The assay is described as follows: LTEA_HepaRG_BAD: Life Technologies and Expression Analysis (LTEA) Assay for Bcl-2 (BAD) gene using HepaRG (AID 2283469). Conditions: mRNA level, 48 h; actives raise or lower the signal. Here is the method: LTEA_HepaRG is a cell based, multiplexed-readout assay that uses HepaRG, a human liver cell line, with measurements taken at 48 hours after chemical dosing on a 96-well plate.LTEA_HepaRG_BAD is one of 102 assay component(s) measured in the LTEA HepaRG cell culture assay. It is a marker of Cell proliferation, survival, death.Data from the assay component LTEA_HepaRG_BAD was analyzed into 1 endpoint. This assay endpoint, LTEA_HepaRG_BAD, was analyzed with bidirectional fitting relative to DMSO as the negative control and baseline of activity. Using a type of inducible reporter, measures of mRNA induction for gain or loss-of-signal activity can be used to understand regulation of transcription factor activity. To generalize the intended target to other relatable targets, this assay endpoint is annotated to the cell cycle intended target family, where the subfamily is Cell proliferation, survival, death.
A total of 1060 chemcials from the ToxCast library were tested in eight-point concentration-response experiments. Cell culture and cytotoxicity assays were conducted at Thermo Fisher Scientific's Custom Services facility (Madison, WI). A single lot of human HepaRG cells (Thermo Fisher Scientific, Frederick, MD) was used for the cell culture experiments. 96-well format collagen type I coated plates of human HepaRG cells were prepared using established methods. Briefly, cryopreserved HepaRG cells were thawed, plated at a density of approximately 100,000 cells/well in HepaRG Thaw, Plate, and General Purpose media (HPRG770, Thermo Fisher Scientific), and incubated for 48 hours. 0.5% DMSO was selected as vehicle control to balance the requisite need of DMSO in HepaRG cultures to maintain differentiation (for example, baseline metabolism, proportions of hepatocytes vs. cholangiocytes), while enabling further hepatic receptor pathway activation (for example, PXR and CAR) in response to chemical exposure. 48 hours after plating, the culture medium was replaced with HepaRG Serum-Free Incudtion Media. Cells were exposed to each test chemical in duplicate and maintained in CO2 incubators for another 48 hours. Chemical plates were thawed to room temperature and 200x concentrations of treatment groups were prepared. 8-point conentration-reponse curves were made with the highest exposure at 100 uM, followed by half-log dilutions, all in 0.5% DMSO. Each test plate contained variouse controls, induction positive controls (1mM phenobarbital), cytotoxicity positive controls ([…] aflatoxin B1), vehicle controls (0.5% DMSO), and total lysis controls (0.5% DMSO). Cell morphology images were taken using an Essen IncuCyte FLR automated microscope, with six 96-well plates imaged in about 24 minutes. Images were captured and exported and JPEG files. Spent culture media was transfered to black-well plates for the LDH assay, and remaining media was sorted at -80 C for later use. Cells were treated with RLT buffer and frozen until shipped for gene expression analysis. Total RNA was isolated from the cell suspension in 75 uL of Buffer RLT (Qiagen, Germantown, MD 20874) by Quintiles/Expression Analysis (Durham, NC) using a custom isolation procedure. Total RNA from each plate well was transferred to a preamplification plate. Fluidigm's 96.96 Dynamic ArrayTM (Fluidigm, Amsterdam, the Netherlands) technology was used for gene expression analyses by quantitative reverse transcription polymerase chain reaction (qRT-PCR, performed by Quintiles/Expression Analysis, Durham, NC)89. Standard TaqManTM Assays (Applied Biosystems/ThermoFisher Scientific, Foster City, CA) were used to assess the expression of 93 genes selected based on their selectivity and sensitivity to important hepatic receptors known to be modulated by environmental chemicals; importance in human hepatocyte functionality; and hepatotoxicity. […]
With `CC(=O)Nc1ccc(O)cc1`, the result was inactive. Consider `CCCCc1oc2ccccc2c1C(=O)c1cc(I)c(OCCN(CC)CC)c(I)c1`, for which the result was inactive. As to `Cc1[nH]nc2c1N=C(c1ccccc1Cl)c1cc([N+](=O)[O-])ccc1N2`, the compound was classed as inactive. The same measure for `CN(C)CCOC(c1ccccc1)c1ccccc1`: “inactive”; for `O=C(c1ccccc1)c1ccccc1`: “inactive”; for `CS(=O)(=O)c1ccc([C@@H](CC2CCCC2)C(=O)Nc2cnccn2)cc1Cl`: “inactive”. The same measure for `OCC(CO)(CBr)CBr`: “inactive”; for `CN(Cc1cnc2nc(N)nc(N)c2n1)c1ccc(C(=O)N[C@@H](CCC(=O)O)C(=O)O)cc1`: “inactive”.

`N=C(N)c1ccc(OCCCCCOc2ccc(C(=N)N)cc2)cc1`: the call was inactive. The same measure for `CCCCC=O`: “inactive”; for `CCC(C)c1ccccc1O` (stereo unspecified): “inactive”; for `CCCCC(CC)C(=O)O` (stereo unspecified): “inactive”. The same measure for `O=C(CCCN1CCC(O)(c2ccc(Cl)cc2)CC1)c1ccc(F)cc1`: “inactive”; for `CCCCCCCCCCCCOS(=O)(=O)O`: “inactive”; for `CCCCCCCCCCCCCCC`: “inactive”. For `O=C1NS(=O)(=O)c2ccccc21` the value was “inactive”.
